Screens (PubChem)
Sampled rows, rich in hits. Any-hit rate of the full collection: about 1.9%.
PGE2 EP2 inh: inhibitors of human EP2 prostaglandin E2 receptor. hit rate 0.52% among 260,000. P43116. AID 1422. C6 glioma cells expressing human EP2, cAMP TR-FRET; cells stimulated with saturating PGE2. inhibition, % at 25 µM;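 active = percent inhibition above 40 after rounding to a whole number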;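 note: rat C6 glioma host cells with rolipram phosphodiesterase inhibitor present; the protocol text gives 20 µM as final concentration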
Target sequence (P43116 whole entry, looked up): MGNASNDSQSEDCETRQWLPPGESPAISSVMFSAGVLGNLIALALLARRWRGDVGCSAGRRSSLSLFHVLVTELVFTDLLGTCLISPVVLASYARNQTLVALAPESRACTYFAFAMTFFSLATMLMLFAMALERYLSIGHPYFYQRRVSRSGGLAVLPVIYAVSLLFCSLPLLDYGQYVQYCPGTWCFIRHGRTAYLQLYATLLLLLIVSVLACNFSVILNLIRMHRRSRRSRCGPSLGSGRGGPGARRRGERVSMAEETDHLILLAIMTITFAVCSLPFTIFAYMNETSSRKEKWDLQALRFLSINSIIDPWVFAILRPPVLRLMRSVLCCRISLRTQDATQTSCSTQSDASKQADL
S1P4 agonist: human S1P4 receptor agonism | S1P4-expressing cell line, agonist reporter assay | O95977 | AID 1509 | activation, % at 4.98 µM | hit rate 0.35% among 220,000; in the data active = activation above about 11%;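 note: 0% = DMSO vehicle and 100% = reference agonist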
S1P4 antagonist: antagonists of human S1P4 receptor; O95977; S1P4-expressing cells, antagonist mode, reporter read-out; inhibition, % at 4.98 µM; hit rate 0.26% among 220,000; in the data active = inhibition above about 29%;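 note: 0% = wells stimulated with agonist and 100% = vehicle wells without agonist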
EP2 mod: modulates human prostaglandin E2 receptor EP2 signaling; P43116; EP2-expressing cells, cAMP HTRF FRET, PGE2 co-stimulation; induction, % at 25 µM; hit rate 0.83% among 260,000; AID 940;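 active = compounds whose cAMP rise, as percent of the full-agonist control response, exceeds 60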;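 note: rat C6 glioma line stably carrying human EP2 under a CMV promoter; the protocol text gives 20 µM as final concentration; 100% = response of wells given 1 µM PGE2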
S1P3 antag: S1P3 (human) receptor antagonism; CHO S1P3 NFAT-BLA reporter, FRET fluorescence, antagonist mode; inhibition, % at 4.98 µM; hit rate 0.27% among 170,000;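 active = inhibition above the plate cutoff, the mean inhibition of test wells on that plate plus 3 SD, cut at about 28% in these data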;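 note: cells challenged with S1P at its EC80 of 0.8 µM; blue over green emission ratio from cleaved BLA substrate after 4 h stimulation; 0% = S1P-stimulated wells and 100% = unstimulated DMSO-only wells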
Pf gamet viab: kills late stage P. falciparum gametocytes; P. falciparum stage V gametocytes, ATP luminescence, 24 h; inhibition, % at 10.9 µM; hit rate 0.065% among 150,000; AID 743093;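 active = inhibition above the mean plus 3 SD of compounds within the control limits, set per campaign, cut at about 38% in these data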;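 note: 0% = DMSO wells and 100% = medium only without gametocytes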
Numbers without * were called inactive; · = no result given; ! = a repeat was not active.

SMILES	PGE2 EP2 inh	S1P4 agonist	S1P4 antagonist	EP2 mod	S1P3 antag	Pf gamet viab
FC(F)(F)c1cccc(-c2nnc3ccc(C(F)(F)F)cn23)c1	7	1	-5	-5	93*	-14
O=C(c1ccco1)N(Cc1ccc([N+](=O)[O-])cc1)c1ccc(Br)cc1	6	0	-3	48	·	·
Nc1c(C(=O)c2ccc(Cl)cc2)oc2ccccc12	9	1	8	21	9	-7
CC[C@@]1(O)C(=O)OCc2c1cc1n(c2=O)Cc2cc3c(CN(C)C)c(O)ccc3nc2-1	58*!	·	·	22	·	·
C=CCn1c(SCCN2C(=O)c3ccccc3C2=O)nc2scc(-c3ccccc3)c2c1=O	66*	0	-8	-5	·	·
CCCC(=O)N1CCN(c2ccc(NC(=O)c3cccnc3)cc2)CC1	5	·	·	-2	·	·
Cc1ccc(N2CC(C(=O)NC3CCCC3)CC2=O)cc1 (stereo not drawn)	50*	·	·	-30	·	·
c1ccc(-c2nn3c(C4CCCCC4)nnc3s2)nc1	22	-1	-13	-14	14	-18
O=C(O)c1cccc(NC(=S)NC(=O)c2ccc(-c3ccc(Cl)cc3)o2)c1	14	-2	11	64*	-4	6
CCN(CC)C(=O)C1CCN(Cc2cccc(OC)c2)CC1	14	·	·	12	·	·
CSc1ncc(CN2CCC(O)(c3ccc(C)cc3)CC2)cn1	9	·	·	-30	·	·
O=C(N=c1ccn(-c2nc3ccccc3nc2NS(=O)(=O)c2ccccc2)cc1)c1cccs1	49*	0	-24	0	-3	9
C[C@]1(c2ccccc2)O[C@@H]2C[C@H]3[C@@H]4CCC5=CC(=O)C=C[C@@]5(C)[C@@]4(F)[C@H](O)C[C@]3(C)[C@]2(C(=O)CO)O1	51*	·	·	2	·	·
Cc1cnc(NC(=O)c2cc3c(C)nn(-c4ccccc4)c3s2)s1	3	0	-18	4	·	·
CN1CCN(c2ccc3nc(-c4ccc5nc(-c6ccc(O)cc6)[nH]c5c4)[nH]c3c2)CC1	49*	·	·	28	·	·
CCc1cc2cc(C)cc(C)c2nc1SCC(=O)NC(C)(C)C	17	·	·	23	·	·
Cc1ccccc1NC(=O)CSc1nnc2c3ccccc3n(C)c2n1	5	·	·	-33	·	·
Cc1cc(C)c2c(=O)[nH]c(SCC(=O)NCc3ccccc3)nc2n1	6	-1	7	3	·	-19
Cc1cccc(CNc2n[nH]c3nc(C)cc(C(F)(F)F)c23)n1	8	·	·	-68	·	·
CCOC(=O)COc1ccc(C2Oc3c(cccc3OC)C=C2[N+](=O)[O-])cc1 (stereo not drawn)	53*	·	·	-85	·	·
Cc1nc(-n2nnc3ccccc32)c2c3c(sc2n1)CCCC3	0	0	-3	61*	·	-37
COc1ccc2[nH]c(=O)c(CN(Cc3ccc(C)cc3)C(=O)Nc3ccccc3OC)cc2c1	8	·	·	61*	·	·
Cc1nc2c(c(=O)[nH]1)CCN(C(=O)CCn1cnc3ccccc31)C2	7	·	·	-16	·	·
COc1nccnc1NS(=O)(=O)c1ccc(NS(=O)(=O)c2ccc(NC(C)=O)cc2)cc1	7	1	-2	16	·	·
O=C(Nc1c(C(=O)C2CC2)oc2ccccc12)c1ccc(Cl)cc1	5	9	-13	64*	-3	-22
SMILES	PGE2 EP2 inh	S1P4 agonist	S1P4 antagonist	EP2 mod	S1P3 antag	Pf gamet viab
COc1ccccc1C(=O)NCc1ccccc1	7	2	-24	23	·	6
CC(=O)c1ccc(NC(=S)N(CCCN(C)C)Cc2ccccc2)cc1	128*	-1	6	-10	-6	-17
COc1ccc([C@@H]2CN(C(=O)c3ccco3)C[C@H]2C(=O)O)cc1	5	·	·	16	·	·
Cn1c(-c2c(N)n(C3CCCC3)c3nc4ccccc4nc23)nc2ccccc21	14	1	4	31	75*	·
O=C(Nc1ccc(N2CCCC2)c(Cl)c1)c1ccco1	13	-1	-18	-23	3	·
CCn1c(=O)c(C(=O)NCCCl)c(O)c2ccccc21	9	·	·	-8	·	·
CC(C)(C)c1cccc(P(=O)(c2ccccc2)c2ccccc2)c1O	12	2	12	66*	-7	-8
C[C@@H]1C[C@H](C)CN(S(=O)(=O)c2cc(Cl)c(Oc3ccc([N+](=O)[O-])cc3Cl)c(Cl)c2)C1	44*	·	·	13	·	·
Fc1ccc(Cn2c(-c3cscn3)nc3ccccc32)c(Cl)c1	7	1	15	52	·	·
CN1[C@@H](C(=O)Nc2cccnc2Cl)C[C@@H](c2ccc(F)cc2)NS1(=O)=O	·	·	·	-28	·	·
CN1C(CC(=O)Nc2ccc(Cl)cc2Cl)c2ccccc2CC1(C)C (stereo not drawn)	8	1	1	61*	9	6
COC(=O)C1=NN(c2ccc(C)cc2)C2(S1)SC(C(C)=O)=C(C)N2c1ccccc1 (stereo not drawn)	7	1	-3	63*	·	28
CC(=O)N(CCCc1ccc(C(C)(C)C)cc1)CCCN(C)C	7	-1	-14	-35	9	·
O=C(CN1CCCCCC1)NCC1CCCO1 (stereo not drawn)	10	-1	7	15	-26	·
COC(=O)c1cc2sc(Cl)cc2n1CC(=O)Nc1cccc(SC)c1	29	-1	-1	15	59*	·
CCc1n(CC(O)COc2ccc(I)cc2)c2ccccc2[n+]1C (stereo not drawn)	15	·	·	-113	·	·
COCCn1c(SCc2ccccc2F)nnc1-c1ccco1	9	·	·	-12	·	·
Cc1cccc2c(N)c3c(nc12)CCCC3 (tested in a mixture with another compound)	9	0	-7	-3	-17	43*
O=C(CN1CCC(O)(c2ccc3c(c2)OCO3)CC1)NCC1CC1	6	·	·	-12	·	·
CC1Cc2ccccc2N1C(=O)C1CCCN(S(=O)(=O)c2cccc3cccnc23)C1 (stereo not drawn)	5	0	-18	-12	82*	·
Cc1nn(CC(=O)N2CCC(Cc3ccccc3)CC2)c(=O)c2cc3ccsc3n12	·	·	·	-48	·	·
O=C(NC1CCCc2c1cnn2-c1ccc(F)cc1)C1CC1 (stereo not drawn)	7	·	·	-35	·	·
CCC(C)Sc1nc2c(c(=O)[nH]c(=O)n2C)n1CC(O)COc1ccccc1C (stereo not drawn)	2	2	-10	19	·	39*
COc1ccc(N=C2NN=C(c3ccc4c(c3)OCCO4)CS2)cc1	41*	2	-21	-2	·	·
Cc1ccc(C(=O)CSc2nc(C)cc(SCC(N)=O)n2)cc1	9	·	·	-58	·	·
Brc1ccc(-c2cnc(-c3cccs3)o2)cc1	6	2	-36	61*!	22	·
Cc1cc(C)c(S(=O)(=O)/N=C2/C=C(Sc3ncn[nH]3)C(=O)c3ccccc32)cc1C	104*	1	0	-80	-11	-3
CC1Cc2cc(C(=O)c3ccccc3Cl)ccc2O1 (stereo not drawn)	12	·	·	-24	·	·
CC(C)(C)c1ccc(O)c(N)c1	13	2	-7	11	·	·
